# Measured values taken from publication PMC7862700, “An all-to-all approach to the identification of sequence-specific readers for epigenetic DNA modifications on cytosine”.
# How the values were obtained:
# Assay in all cases: DAPPL (digital affinity profiling via proximity ligation, sequencing); 10 mM Tris-HCl pH 7.5, 50 mM NaCl, 1 mM DTT, 4% glycerol, room temperature, 30 min; GST-TFs on glutathione beads, 16-mer random dsDNA library, 0.1% formaldehyde crosslink after washing; high values mean tight binding
# [1] = molecular target: T1, FLI1 (Homo sapiens, UniProt Q01543 1-452); settings: protein: recombinant; tags: N-terminal GST; dsDNA, one strand shown
# T1 sequence: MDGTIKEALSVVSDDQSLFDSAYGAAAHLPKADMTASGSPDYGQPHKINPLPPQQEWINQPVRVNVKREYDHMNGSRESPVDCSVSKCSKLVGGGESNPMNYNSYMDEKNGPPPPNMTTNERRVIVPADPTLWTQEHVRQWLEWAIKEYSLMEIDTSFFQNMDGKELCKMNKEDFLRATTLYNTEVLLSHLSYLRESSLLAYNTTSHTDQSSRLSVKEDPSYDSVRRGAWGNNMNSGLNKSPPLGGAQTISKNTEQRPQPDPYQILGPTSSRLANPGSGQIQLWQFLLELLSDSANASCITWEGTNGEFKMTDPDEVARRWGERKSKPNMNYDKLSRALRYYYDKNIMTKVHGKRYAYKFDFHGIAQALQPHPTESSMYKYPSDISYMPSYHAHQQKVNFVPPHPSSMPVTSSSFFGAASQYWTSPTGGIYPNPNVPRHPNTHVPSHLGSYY
# Summary of the method: (§1)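 GST fusions of human transcription factors were expressed in yeast and captured with glutathione beads. Once given DNA barcodes and pooled alongside a tag-only sample, they were incubated for 30 min at room temperature with 200 nmole of a random double-stranded 16-mer DNA library in Tris/NaCl/DTT/glycerol buffer, then washed, crosslinked (0.1% formaldehyde), proximity-ligated, PCR-amplified and sequenced on an Illumina NextSeq500. The binding signal of each hexamer is its read frequency for a factor divided by its frequency for the tag-only sample.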
# [2] = molecular target: T2, ELK1 (Homo sapiens, UniProt P19419 1-428); settings: protein: recombinant; tags: N-terminal GST; dsDNA, one strand shown
# T2 sequence: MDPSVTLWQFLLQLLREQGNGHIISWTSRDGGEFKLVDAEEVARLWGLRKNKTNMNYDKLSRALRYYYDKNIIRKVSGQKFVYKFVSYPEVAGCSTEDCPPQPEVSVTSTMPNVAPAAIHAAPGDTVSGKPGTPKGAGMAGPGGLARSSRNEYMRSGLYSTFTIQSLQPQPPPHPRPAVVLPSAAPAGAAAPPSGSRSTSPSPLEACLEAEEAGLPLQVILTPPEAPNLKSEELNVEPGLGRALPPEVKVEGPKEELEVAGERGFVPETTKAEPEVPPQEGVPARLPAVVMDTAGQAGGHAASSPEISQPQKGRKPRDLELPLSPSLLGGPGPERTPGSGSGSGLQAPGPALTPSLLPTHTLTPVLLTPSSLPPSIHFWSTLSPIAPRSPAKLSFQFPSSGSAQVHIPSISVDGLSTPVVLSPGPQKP
# Summary of the method: as §1
# [3] = molecular target: T3, GABPA (Homo sapiens, UniProt Q06546 1-454); settings: protein: recombinant; tags: N-terminal GST; dsDNA, one strand shown
# T3 sequence: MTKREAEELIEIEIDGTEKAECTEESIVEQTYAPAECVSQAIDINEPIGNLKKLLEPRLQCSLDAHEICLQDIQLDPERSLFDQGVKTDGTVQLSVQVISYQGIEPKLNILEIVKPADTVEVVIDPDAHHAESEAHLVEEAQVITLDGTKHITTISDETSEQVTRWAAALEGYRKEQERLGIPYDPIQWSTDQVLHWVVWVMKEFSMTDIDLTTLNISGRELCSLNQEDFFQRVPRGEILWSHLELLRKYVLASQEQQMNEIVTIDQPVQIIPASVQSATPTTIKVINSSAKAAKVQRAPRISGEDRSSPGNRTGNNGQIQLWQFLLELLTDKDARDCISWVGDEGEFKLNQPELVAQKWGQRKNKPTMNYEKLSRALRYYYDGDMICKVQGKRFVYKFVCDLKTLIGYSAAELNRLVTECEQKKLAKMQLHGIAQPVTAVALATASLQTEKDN
# Summary of the method: as §1
# [4] = molecular target: T4, ERG (Homo sapiens, UniProt P11308 1-479); settings: protein: recombinant; tags: N-terminal GST; dsDNA, one strand shown
# T4 sequence: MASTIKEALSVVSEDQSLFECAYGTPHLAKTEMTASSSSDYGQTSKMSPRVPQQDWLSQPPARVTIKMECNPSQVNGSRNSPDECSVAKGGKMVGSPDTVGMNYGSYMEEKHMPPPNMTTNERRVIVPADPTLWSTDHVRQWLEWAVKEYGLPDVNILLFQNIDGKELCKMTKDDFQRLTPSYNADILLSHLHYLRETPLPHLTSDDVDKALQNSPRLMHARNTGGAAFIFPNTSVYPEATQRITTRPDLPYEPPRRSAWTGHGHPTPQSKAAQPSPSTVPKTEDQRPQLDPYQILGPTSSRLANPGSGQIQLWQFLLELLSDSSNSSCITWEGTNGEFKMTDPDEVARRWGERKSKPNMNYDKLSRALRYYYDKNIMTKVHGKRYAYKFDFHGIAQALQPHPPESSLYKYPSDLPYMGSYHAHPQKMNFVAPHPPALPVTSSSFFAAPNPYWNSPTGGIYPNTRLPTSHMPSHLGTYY
# Summary of the method: as §1
# [5] = molecular target: ELF1 (Homo sapiens, UniProt P32519 1-619); settings: protein: recombinant; tags: N-terminal GST; dsDNA, one strand shown
# Summary of the method: as §1
# [6] = molecular target: T5, EHF (Homo sapiens, UniProt Q9NZC4 1-300); settings: protein: recombinant; tags: N-terminal GST; dsDNA, one strand shown
# T5 sequence: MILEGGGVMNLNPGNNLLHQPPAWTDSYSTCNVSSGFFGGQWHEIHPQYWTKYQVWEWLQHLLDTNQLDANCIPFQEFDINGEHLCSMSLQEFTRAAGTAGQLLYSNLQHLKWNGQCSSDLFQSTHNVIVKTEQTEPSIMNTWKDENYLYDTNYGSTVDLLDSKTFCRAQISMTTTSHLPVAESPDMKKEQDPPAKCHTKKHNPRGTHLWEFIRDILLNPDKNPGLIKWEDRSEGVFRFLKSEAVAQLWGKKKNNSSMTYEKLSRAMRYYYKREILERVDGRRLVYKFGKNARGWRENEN
# Summary of the method: as §1
# [7] = molecular target: SPI1 (Homo sapiens, UniProt P17947 1-270); settings: protein: recombinant; tags: N-terminal GST; dsDNA, one strand shown
# Summary of the method: as §1
# [8] = molecular target: SPIB (Homo sapiens, UniProt Q01892 1-262); settings: protein: recombinant; tags: N-terminal GST; dsDNA, one strand shown
# Summary of the method: as §1
# [9] = molecular target: T6, ELK3 (Homo sapiens, UniProt P41970 1-407); settings: protein: recombinant; tags: N-terminal GST; dsDNA, one strand shown
# T6 sequence: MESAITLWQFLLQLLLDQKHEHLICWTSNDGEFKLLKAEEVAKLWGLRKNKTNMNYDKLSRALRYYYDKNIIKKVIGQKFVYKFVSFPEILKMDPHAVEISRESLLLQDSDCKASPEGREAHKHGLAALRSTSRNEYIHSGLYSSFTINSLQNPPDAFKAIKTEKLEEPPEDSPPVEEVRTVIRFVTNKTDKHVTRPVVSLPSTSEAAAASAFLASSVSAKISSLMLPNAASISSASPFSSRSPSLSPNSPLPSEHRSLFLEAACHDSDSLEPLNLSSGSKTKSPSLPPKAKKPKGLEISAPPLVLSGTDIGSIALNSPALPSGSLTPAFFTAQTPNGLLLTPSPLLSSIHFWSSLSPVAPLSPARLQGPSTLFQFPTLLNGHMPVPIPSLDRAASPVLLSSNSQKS
# Summary of the method: as §1
# [10] = molecular target: T7, FEV (Homo sapiens, UniProt Q99581 1-238); settings: protein: recombinant; tags: N-terminal GST; dsDNA, one strand shown
# T7 sequence: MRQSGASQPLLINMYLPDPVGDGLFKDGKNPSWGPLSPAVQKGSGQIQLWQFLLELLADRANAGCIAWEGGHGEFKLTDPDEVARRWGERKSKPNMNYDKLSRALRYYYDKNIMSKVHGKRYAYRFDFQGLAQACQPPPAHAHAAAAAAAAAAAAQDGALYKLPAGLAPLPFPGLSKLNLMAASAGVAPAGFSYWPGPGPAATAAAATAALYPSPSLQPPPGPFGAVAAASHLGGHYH
# Summary of the method: as §1
# [11] = molecular target: ETV5 (Homo sapiens, UniProt P41161 1-510); settings: protein: recombinant; tags: N-terminal GST; dsDNA, one strand shown
# Summary of the method: as §1
# [12] = molecular target: HSF1 (Homo sapiens, UniProt Q00613 1-529); settings: protein: recombinant; tags: N-terminal GST; chain copies: 3; dsDNA, one strand shown
# Summary of the method: as §1
# [13] = molecular target: T8, SPIC (Homo sapiens, UniProt Q8N5J4 1-248); settings: protein: recombinant; tags: N-terminal GST; dsDNA, one strand shown
# T8 sequence: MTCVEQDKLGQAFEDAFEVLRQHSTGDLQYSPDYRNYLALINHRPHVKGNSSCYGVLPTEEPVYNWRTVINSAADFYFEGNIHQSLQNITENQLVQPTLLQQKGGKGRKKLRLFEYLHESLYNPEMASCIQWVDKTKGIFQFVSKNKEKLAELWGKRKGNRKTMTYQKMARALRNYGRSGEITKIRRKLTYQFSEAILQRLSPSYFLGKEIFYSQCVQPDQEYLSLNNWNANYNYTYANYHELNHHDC
# Summary of the method: as §1
# [14] = molecular target: ELF4 (Homo sapiens, UniProt Q99607 1-663); settings: protein: recombinant; tags: N-terminal GST; dsDNA, one strand shown
# Summary of the method: as §1
# [15] = molecular target: T9, ELK4 (Homo sapiens, UniProt P28324-2 1-405); settings: protein: recombinant; tags: N-terminal GST; dsDNA, one strand shown
# T9 sequence: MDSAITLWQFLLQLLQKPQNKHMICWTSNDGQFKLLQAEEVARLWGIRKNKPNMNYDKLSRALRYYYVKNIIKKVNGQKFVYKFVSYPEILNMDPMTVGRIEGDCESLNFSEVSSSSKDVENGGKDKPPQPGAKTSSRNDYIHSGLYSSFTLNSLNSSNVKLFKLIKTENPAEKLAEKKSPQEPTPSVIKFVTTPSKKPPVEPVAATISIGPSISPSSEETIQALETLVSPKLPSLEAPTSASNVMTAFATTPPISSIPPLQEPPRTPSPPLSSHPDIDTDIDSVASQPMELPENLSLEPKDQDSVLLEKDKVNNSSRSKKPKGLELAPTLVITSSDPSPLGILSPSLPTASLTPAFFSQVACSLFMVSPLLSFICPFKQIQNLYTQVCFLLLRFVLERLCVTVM
# Summary of the method: as §1
# [16] = molecular target: T10, ETV2 (Homo sapiens, UniProt O00321 1-342); settings: protein: recombinant; tags: N-terminal GST; dsDNA, one strand shown
# T10 sequence: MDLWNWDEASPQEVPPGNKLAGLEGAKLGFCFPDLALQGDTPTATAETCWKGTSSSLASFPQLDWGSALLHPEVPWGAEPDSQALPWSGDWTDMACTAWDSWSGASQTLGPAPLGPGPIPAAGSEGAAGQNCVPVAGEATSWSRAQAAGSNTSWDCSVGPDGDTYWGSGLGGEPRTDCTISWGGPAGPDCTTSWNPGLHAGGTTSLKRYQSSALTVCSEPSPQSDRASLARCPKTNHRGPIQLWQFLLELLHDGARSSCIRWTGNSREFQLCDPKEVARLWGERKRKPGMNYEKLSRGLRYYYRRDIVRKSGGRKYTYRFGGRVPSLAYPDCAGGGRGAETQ
# Summary of the method: as §1
# [17] = molecular target: T11, ELF3 (Homo sapiens, UniProt P78545 1-371); settings: protein: recombinant; tags: N-terminal GST; dsDNA, one strand shown
# T11 sequence: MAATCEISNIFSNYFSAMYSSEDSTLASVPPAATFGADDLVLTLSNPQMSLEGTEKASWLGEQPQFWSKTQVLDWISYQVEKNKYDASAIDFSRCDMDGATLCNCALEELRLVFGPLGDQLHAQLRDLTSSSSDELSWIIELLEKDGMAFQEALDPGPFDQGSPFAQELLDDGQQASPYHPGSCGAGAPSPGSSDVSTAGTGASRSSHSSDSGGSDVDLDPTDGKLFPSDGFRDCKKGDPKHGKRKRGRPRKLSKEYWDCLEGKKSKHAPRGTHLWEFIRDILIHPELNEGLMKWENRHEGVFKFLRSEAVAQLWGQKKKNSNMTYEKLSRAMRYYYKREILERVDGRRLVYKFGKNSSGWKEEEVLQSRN
# Summary of the method: as §1
# [18] = molecular target: CRX (Homo sapiens, UniProt O43186 1-299); settings: protein: recombinant; tags: N-terminal GST; dsDNA, one strand shown
# Summary of the method: as §1
# [19] = molecular target: ETV1 (Homo sapiens, UniProt P50549 1-477); settings: protein: recombinant; tags: N-terminal GST; dsDNA, one strand shown
# Summary of the method: as §1
# Chain of ETV5 (P41161 whole entry): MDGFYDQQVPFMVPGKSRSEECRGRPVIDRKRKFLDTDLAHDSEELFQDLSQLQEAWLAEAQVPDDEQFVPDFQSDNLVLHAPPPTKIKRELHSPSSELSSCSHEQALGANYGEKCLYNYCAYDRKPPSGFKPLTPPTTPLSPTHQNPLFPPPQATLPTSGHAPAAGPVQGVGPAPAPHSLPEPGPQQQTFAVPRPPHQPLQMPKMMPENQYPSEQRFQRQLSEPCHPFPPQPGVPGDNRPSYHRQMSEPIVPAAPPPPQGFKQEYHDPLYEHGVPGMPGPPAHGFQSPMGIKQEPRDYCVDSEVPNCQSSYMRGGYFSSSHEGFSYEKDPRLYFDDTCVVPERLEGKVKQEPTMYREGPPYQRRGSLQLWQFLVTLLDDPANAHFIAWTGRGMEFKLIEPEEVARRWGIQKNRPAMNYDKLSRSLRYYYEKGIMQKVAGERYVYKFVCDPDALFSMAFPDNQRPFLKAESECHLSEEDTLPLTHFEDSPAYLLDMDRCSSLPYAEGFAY
# Chain of HSF1 (Q00613 whole entry): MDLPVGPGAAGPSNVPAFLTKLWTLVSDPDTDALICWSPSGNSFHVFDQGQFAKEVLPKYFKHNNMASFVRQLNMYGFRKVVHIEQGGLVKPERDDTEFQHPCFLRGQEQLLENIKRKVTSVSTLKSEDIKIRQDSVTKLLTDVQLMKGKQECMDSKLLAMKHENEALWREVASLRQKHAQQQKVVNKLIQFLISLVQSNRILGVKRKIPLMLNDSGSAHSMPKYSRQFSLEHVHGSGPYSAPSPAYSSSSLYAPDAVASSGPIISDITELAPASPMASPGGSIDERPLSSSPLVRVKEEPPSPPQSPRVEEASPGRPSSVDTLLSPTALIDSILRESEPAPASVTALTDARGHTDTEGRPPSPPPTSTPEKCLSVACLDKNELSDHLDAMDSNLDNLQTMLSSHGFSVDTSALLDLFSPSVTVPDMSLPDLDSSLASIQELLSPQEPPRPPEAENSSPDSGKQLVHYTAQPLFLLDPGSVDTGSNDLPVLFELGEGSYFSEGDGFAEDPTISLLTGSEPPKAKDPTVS
# Chain of CRX (O43186 whole entry): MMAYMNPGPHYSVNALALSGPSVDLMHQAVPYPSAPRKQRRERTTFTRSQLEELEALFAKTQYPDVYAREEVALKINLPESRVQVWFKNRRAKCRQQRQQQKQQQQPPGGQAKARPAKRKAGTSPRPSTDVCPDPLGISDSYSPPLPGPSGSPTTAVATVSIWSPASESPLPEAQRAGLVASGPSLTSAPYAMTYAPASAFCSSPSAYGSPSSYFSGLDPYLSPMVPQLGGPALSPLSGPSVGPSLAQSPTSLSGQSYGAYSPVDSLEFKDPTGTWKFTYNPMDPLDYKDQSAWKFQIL
# Chain of ELF4 (Q99607 whole entry): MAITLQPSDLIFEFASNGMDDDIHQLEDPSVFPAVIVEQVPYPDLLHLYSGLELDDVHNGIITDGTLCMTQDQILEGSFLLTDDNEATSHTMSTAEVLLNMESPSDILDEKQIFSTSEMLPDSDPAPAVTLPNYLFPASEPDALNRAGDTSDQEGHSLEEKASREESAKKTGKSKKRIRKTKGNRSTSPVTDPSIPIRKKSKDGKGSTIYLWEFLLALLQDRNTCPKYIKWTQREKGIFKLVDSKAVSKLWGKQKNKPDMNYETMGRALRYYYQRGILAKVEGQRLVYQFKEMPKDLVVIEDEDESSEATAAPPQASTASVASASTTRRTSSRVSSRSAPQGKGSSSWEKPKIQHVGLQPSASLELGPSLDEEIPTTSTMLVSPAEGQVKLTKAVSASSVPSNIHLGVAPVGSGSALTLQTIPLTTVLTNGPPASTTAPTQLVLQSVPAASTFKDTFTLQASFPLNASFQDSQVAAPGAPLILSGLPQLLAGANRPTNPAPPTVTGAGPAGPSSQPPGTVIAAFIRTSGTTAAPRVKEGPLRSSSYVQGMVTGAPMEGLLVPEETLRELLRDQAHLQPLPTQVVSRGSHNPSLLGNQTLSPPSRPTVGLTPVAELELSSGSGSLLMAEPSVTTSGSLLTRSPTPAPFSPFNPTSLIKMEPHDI
# Chain of SPIB (Q01892 whole entry): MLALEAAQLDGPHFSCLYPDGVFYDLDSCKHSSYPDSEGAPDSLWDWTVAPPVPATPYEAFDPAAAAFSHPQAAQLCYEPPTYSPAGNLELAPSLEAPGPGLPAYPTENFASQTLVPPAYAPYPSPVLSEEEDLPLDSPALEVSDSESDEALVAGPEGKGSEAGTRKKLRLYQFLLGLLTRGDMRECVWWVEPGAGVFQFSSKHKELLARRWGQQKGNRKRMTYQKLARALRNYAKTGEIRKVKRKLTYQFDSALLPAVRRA
# Chain of ETV1 (P50549 whole entry): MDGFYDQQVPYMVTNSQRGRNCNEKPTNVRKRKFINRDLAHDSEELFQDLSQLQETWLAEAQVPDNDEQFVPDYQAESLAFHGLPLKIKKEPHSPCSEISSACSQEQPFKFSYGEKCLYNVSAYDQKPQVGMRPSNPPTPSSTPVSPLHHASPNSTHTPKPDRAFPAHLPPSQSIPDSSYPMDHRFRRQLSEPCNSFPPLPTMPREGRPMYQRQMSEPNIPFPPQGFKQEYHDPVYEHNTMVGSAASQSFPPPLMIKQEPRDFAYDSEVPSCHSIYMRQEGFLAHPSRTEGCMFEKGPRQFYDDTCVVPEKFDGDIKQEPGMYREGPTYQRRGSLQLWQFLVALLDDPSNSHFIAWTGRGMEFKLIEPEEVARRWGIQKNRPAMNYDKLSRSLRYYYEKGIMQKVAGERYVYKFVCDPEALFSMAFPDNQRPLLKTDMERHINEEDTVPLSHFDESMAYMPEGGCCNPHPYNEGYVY
# Chain of ELF1 (P32519 whole entry): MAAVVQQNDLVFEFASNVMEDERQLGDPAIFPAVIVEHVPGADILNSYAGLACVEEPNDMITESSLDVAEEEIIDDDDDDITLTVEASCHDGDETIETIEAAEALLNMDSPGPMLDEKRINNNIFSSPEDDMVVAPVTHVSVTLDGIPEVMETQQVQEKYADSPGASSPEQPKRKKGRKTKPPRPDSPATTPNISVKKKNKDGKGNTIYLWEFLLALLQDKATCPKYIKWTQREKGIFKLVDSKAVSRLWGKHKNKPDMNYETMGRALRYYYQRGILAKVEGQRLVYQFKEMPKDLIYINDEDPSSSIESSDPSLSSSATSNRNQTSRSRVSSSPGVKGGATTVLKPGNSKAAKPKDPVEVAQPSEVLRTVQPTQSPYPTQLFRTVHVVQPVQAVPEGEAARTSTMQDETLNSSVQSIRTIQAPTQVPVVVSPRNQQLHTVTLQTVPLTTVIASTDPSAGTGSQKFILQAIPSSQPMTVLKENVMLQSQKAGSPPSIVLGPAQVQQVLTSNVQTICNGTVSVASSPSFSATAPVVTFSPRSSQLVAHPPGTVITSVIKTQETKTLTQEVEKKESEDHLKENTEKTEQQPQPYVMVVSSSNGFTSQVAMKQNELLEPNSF
sequence,measurement,setting,value
GATTTC,binding signal,[1],"1.77 fold enrichment (6-mer frequency, TF over GST control)"
same,binding signal,[2],"1.78 fold enrichment (6-mer frequency, TF over GST control)"
same,binding signal,[3],"1.55 fold enrichment (6-mer frequency, TF over GST control)"
same,binding signal,[4],"2.15 fold enrichment (6-mer frequency, TF over GST control)"
same,binding signal,[5],"1.62 fold enrichment (6-mer frequency, TF over GST control)"
same,binding signal,[6],"1.71 fold enrichment (6-mer frequency, TF over GST control)"
same,binding signal,[7],"1.67 fold enrichment (6-mer frequency, TF over GST control)"
same,binding signal,[8],"1.72 fold enrichment (6-mer frequency, TF over GST control)"
same,binding signal,[9],"1.73 fold enrichment (6-mer frequency, TF over GST control)"
same,binding signal,[10],"2.86 fold enrichment (6-mer frequency, TF over GST control)"
same,binding signal,[11],"1.92 fold enrichment (6-mer frequency, TF over GST control)"
same,binding signal,[12],"1.56 fold enrichment (6-mer frequency, TF over GST control)"
same,binding signal,[13],"1.65 fold enrichment (6-mer frequency, TF over GST control)"
same,binding signal,[14],"1.7 fold enrichment (6-mer frequency, TF over GST control)"
same,binding signal,[15],"1.64 fold enrichment (6-mer frequency, TF over GST control)"
same,binding signal,[16],"1.64 fold enrichment (6-mer frequency, TF over GST control)"
same,binding signal,[17],"1.62 fold enrichment (6-mer frequency, TF over GST control)"
same,binding signal,[18],"1.52 fold enrichment (6-mer frequency, TF over GST control)"
same,binding signal,[19],"1.79 fold enrichment (6-mer frequency, TF over GST control)"
